MARV entry inh = qHTS for inhibitors of binding or entry into cells for Marburg Virus. Marburg virus pseudotyped entry inhibition, cell reporter. Potency, µM (top dose mostly 37.8 µM), without a hit: at the highest dose activity change, negative = inhibition, actives largely listed as inhibitors. 300,000 tested, 1.8% active; calls by dose curve; tested in HEK293 cells; note: potency is the fitted concentration of half-maximal effect
HCMV inh = qHTS Assay for inhibitors of the human cytomegalovirus (HCMV); HFF cells, HCMV-luciferase reporter, 72 h; active compounds read low; activity change, negative = inhibition, % at 57.5 µM; 410,000 tested, 4.5% active; in the data active = activity change below about -60%; inconclusive = no clear call, values can overlap the other calls; inactive = above about -39%
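Two compound doses tested in HFFs infected with HCMV-luciferase, MOI 1 PFU/cell, 72 h at 37C. Lysate luminescence read with OneGlo; data normalized against buffer-only and 10uM Salinomycin inhibitor controls.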
VACV mCherry inh = qHTS for Stage-Specific Inhibitors of Vaccinia Orthopoxvirus: mCherry Reporter Primary qHTS. Vaccinia virus mCherry reporter infection, fluorescence. Potency, µM (titrated, usually from 36.5 µM), without a hit: at the top dose activity change, negative = inhibition, actives largely listed as inhibitors. 310,000 tested, 0.63% active. AID 720579, 2013; calls by dose curve; tested in A549 cells; note: potency is the fitted concentration of half-maximal effect; nearly all actives have a fitted effect of over 35% in size
Lassa entry inh = qHTS for Inhibitors of binding or entry into cells for Lassa Virus. Potency, µM (highest dose often 37.9 µM), inactives show at the top dose activity change, negative = inhibition, usual class: inhibitors. Lassa virus pseudotype entry inhibition, cell reporter. 300,000 tested, 1.2% active; calls by dose curve; tested in HEK293 cells; note: potency is the fitted concentration of half-maximal effect; nearly all actives have a fitted effect of over 50% in size
VACV Venus inh = qHTS for Stage-Specific Inhibitors of Vaccinia Orthopoxvirus: Venus Reporter Primary qHTS; Vaccinia virus Venus reporter expression, fluorescence; Potency, µM (top dose mostly 36.5 µM), for the others: at the highest dose activity change, negative = inhibition, hits mostly inhibitors; 330,000 tested, 0.46% active; calls by dose curve; tested in A549 cells; note: potency is the fitted concentration of half-maximal effect; nearly all actives have a fitted effect of over 30% in size
FMDV antiviral = High Throughput Screening for Foot and Mouth Disease Virus Antivirals; AID 1159524, 2015; Potency, µM (series often up to 57.9 µM), for inactives: at the highest dose activity change, negative = inhibition, hits mostly inhibitors; 410,000 tested, 1.2% active; FMDV antiviral cell-based qHTS; calls by dose curve; tested in HEK293T cells; note: read-out not given here; potency is the fitted concentration of half-maximal effect; nearly all actives have a fitted effect of over 45% in size
An asterisk follows results filed as active; [ ] = remark or other dose. Most compounds without a hit are left out; they make up all but 6.5% or so of the library. % is set by controls: 0 for no effect and ±100 for the full control effect.

How did Cc1ccc(C(=O)c2cnc3cc4c(cc3c2S(=O)(=O)c2ccccc2)OCCO4)cc1 do in these assays?
MARV entry inh: 7.1µM*; HCMV inh: -94*; VACV mCherry inh: inconclusive; Lassa entry inh: -2%; VACV Venus inh: inconclusive; FMDV antiviral: 2%

Results for O=C1C=C(c2ccc(CO)cc2)C[C@@H](c2ccc(F)cc2)C1 ?
HCMV inh: 7; VACV mCherry inh: inconclusive; VACV Venus inh: -10%; FMDV antiviral: -10%

What do the screens show for `O=c1oc2ccccc2c2c1[C@H]1O[C@](c3ccsc3)(Cc3c1ccc1ccccc31)O2`?
MARV entry inh: 5%[14.2 µM]

How did CCN(CC)S(=O)(=O)c1ccc(NC(=O)Nc2cccc(C(F)(F)F)c2)cc1 do in these assays?
MARV entry inh: inconclusive; HCMV inh: -105*; Lassa entry inh: inconclusive; FMDV antiviral: inconclusive

What do the screens show for `COc1ccc2c(c1)CSC(c1ccccc1)C2=O` (stereo not drawn)?
HCMV inh: 21; VACV mCherry inh: -5%; VACV Venus inh: -16%; FMDV antiviral: 53%

How did COC(=O)c1ccc(S(=O)(=O)N2CCc3ccccc32)cc1 do in these assays?
MARV entry inh: 2.5µM*; HCMV inh: -15; VACV mCherry inh: -14%; Lassa entry inh: inconclusive; VACV Venus inh: -3%; FMDV antiviral: -12%

How did C=CCCN1C(=O)NC(c2ccccc2)C(C(=O)OC)=C1C (stereo not drawn) do in these assays?
MARV entry inh: -16%[14.2 µM]

What do the screens show for `Cc1nc(-c2cccc(NC(=O)C(C)Oc3ccccc3)c2)cs1` (stereo not drawn)?
MARV entry inh: -2%; HCMV inh: -36; VACV mCherry inh: 0%; Lassa entry inh: 8.9µM*; VACV Venus inh: -18%; FMDV antiviral: -5%

Results for O=C1NC(=O)C(Cc2ccccc2)(C2CCN(Cc3cccn3-c3cccnc3)CC2)N1 (stereo not drawn) ?
VACV mCherry inh: -2%; VACV Venus inh: -10%; FMDV antiviral: 6%

What do the screens show for `O=C(Nc1nnc(N2CCCCCC2)s1)Nc1cc(F)ccc1F`?
MARV entry inh: 2%[46.1 µM]; HCMV inh: 28; VACV mCherry inh: -24%; Lassa entry inh: -2%[46.1 µM]; VACV Venus inh: -22%; FMDV antiviral: 34%

How did FC(F)(F)c1nnc2c(Sc3ccccn3)nc3ccccc3n12 do in these assays?
MARV entry inh: -19%; HCMV inh: -3; Lassa entry inh: 1%; FMDV antiviral: 6%

Results for O=C(Nc1ccc(N2CCCCC2)cc1)c1ccc(F)cc1 ?
MARV entry inh: 11µM*; HCMV inh: 55; VACV mCherry inh: -13%; Lassa entry inh: inconclusive; VACV Venus inh: -5%; FMDV antiviral: -17%

How did O=C1c2cccc3cccc(c23)C(=O)N1CCN1CCN(CC(O)COCc2ccc(Cl)cc2)CC1 (stereo not drawn) do in these assays?
MARV entry inh: inconclusive; HCMV inh: -79*; VACV mCherry inh: 11µM*; Lassa entry inh: 18µM*; VACV Venus inh: inconclusive; FMDV antiviral: inconclusive

How did C=C1CC2(OC1=O)c1ccccc1CCc1ccccc12 do in these assays?
MARV entry inh: inconclusive; HCMV inh: -97*; VACV mCherry inh: inconclusive; Lassa entry inh: 20µM*; VACV Venus inh: 14µM*; FMDV antiviral: 22µM*

How did O=C(CNS(=O)(=O)Cc1ccccc1)NNc1ccccc1 do in these assays?
HCMV inh: 4; VACV mCherry inh: inactive; VACV Venus inh: -9%; FMDV antiviral: 2%

Results for O=C(c1ccc(F)cc1F)N1CCC(c2noc(-c3ccc(S(=O)(=O)N4CCCC4)cc3)n2)CC1 ?
MARV entry inh: -8%[46.1 µM]; HCMV inh: -1; VACV mCherry inh: -12%; Lassa entry inh: 23%[46.1 µM]; VACV Venus inh: -12%; FMDV antiviral: -9%

How did O=C1C(Nc2cccc(O)c2)=C(N2CCCCC2)C(=O)c2ccccc21 do in these assays?
MARV entry inh: inconclusive; HCMV inh: -28; VACV mCherry inh: -1%; Lassa entry inh: -24%; VACV Venus inh: -20%

Results for CCn1ncc(Br)c1C(=O)Nc1ccc(C(C)C)cc1 ?
MARV entry inh: 13µM*; HCMV inh: 150; VACV mCherry inh: -8%; Lassa entry inh: -13%[46.1 µM]; VACV Venus inh: -16%; FMDV antiviral: 8%

What do the screens show for `O=C1c2cccc3c(N4CCCCC4)ccc(c23)C(=O)N1c1cccc(O)c1`?
MARV entry inh: inconclusive; HCMV inh: -84*; VACV mCherry inh: -19%; VACV Venus inh: 151%; FMDV antiviral: -10%

What do the screens show for `CCCCCCC(O)(c1ccccc1)C(CN1CCOCC1)c1ccccc1` (stereo not drawn)?
HCMV inh: -76*; FMDV antiviral: inconclusive

Results for CCCC(=O)N/C(N)=N/c1nc(C)c2cc(C)ccc2n1 ?
MARV entry inh: -18%[46.1 µM]; HCMV inh: -2; VACV mCherry inh: 2.2µM*; Lassa entry inh: inconclusive; VACV Venus inh: inconclusive; FMDV antiviral: 15%

What do the screens show for `Cc1ccc(Cn2c(=N)c(C(=O)NCc3ccco3)cc3c(=O)n4ccccc4nc32)cc1`?
MARV entry inh: 13µM*; HCMV inh: 5; VACV mCherry inh: 11%; Lassa entry inh: inconclusive; VACV Venus inh: 11%; FMDV antiviral: -2%

Results for Cc1ccc(S(=O)c2ccc(NC(=O)C3CC3)cc2C#N)cc1 (stereo not drawn) ?
MARV entry inh: 2%[46.1 µM]; HCMV inh: -66*; VACV mCherry inh: inactive; Lassa entry inh: inconclusive; VACV Venus inh: -9%; FMDV antiviral: inconclusive

What do the screens show for `O=C(CCCN1C(=O)c2cccc3cccc(c23)C1=O)N1CCN(c2ncccn2)CC1`?
HCMV inh: -66*; FMDV antiviral: -8%

Results for CCN1C(=O)NC(c2cccc(C(F)(F)F)c2)C(C(=O)OC)=C1C (stereo not drawn) ?
MARV entry inh: 23%[14.2 µM]

How did Cc1ccccc1Cn1c2ccccc2c2cnn(CC(=O)NCC(C)c3ccccc3)c(=O)c21 (stereo not drawn) do in these assays?
MARV entry inh: 21%[46.1 µM]; HCMV inh: -1; VACV mCherry inh: -17%; Lassa entry inh: 17%[46.1 µM]; VACV Venus inh: -17%; FMDV antiviral: -13%

Results for COc1cccc(C(=O)Nc2nc(-c3nnn(-c4cc(C)ccc4C)c3C)ns2)c1 ?
HCMV inh: -12; VACV mCherry inh: -20%; Lassa entry inh: 24%[46.1 µM]; VACV Venus inh: -15%; FMDV antiviral: inconclusive

Results for FC(F)Sc1ccc(NC(=S)NCC2CCCCC2)cc1 ?
MARV entry inh: -26%; HCMV inh: -97*; Lassa entry inh: -26%; FMDV antiviral: 9%

What do the screens show for `CC(=O)N1CCN(C(=O)CNC(=O)c2cccs2)CC1`?
HCMV inh: 5; FMDV antiviral: -16%

Assay outcomes deposited in PubChem BioAssay by National Center for Advancing Translational Sciences (NCATS).
